Gli-Sufu antag – Gli-Sufu pathway antagonists, primary screen, luciferase luminescence, Sufu-KO-LIGHT cells, uHTS. Sufu-KO-LIGHT fibroblasts, Gli luciferase reporter luminescence. inhibition, % at 5 µM. 340,000 tested, 0.74% active. AID 588413, 2011;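 active = inhibition above about 55%, limit read from the data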;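 also: 0% = DMSO-treated cells and 100% = wells with medium but no cells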
SMARCA2 act – SMARCA2 (BRM) function activators, primary screen, cell-based, luminescence, high throughput | MG213 cells, MMTV-luciferase reporter, dexamethasone, overnight | activation, % at 9.1 µM | 370,000 tested, 1% active | AID 652017, 2013; in the data active = activation above about 7.8%;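 also: 0% = vehicle wells and 100% = reference activator wells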
esBAF inh – Bmi1 luciferase reporter increase in mESCs, primary screen, esBAF inhibitor project, mouse ES cells, Bmi1 luciferase knock-in, single point | 350,000 tested, 2% active | reporter increase, % at 12.5 µM | 24 h; 100% = twice the neutral-well signal; in the data active = activation above about 40%;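 also: 0% = median of the plate's neutral control wells and 100% = double that signal; a rise in the Bmi1 reporter signal indicates esBAF inhibition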
697 NFkB inh – inhibitors of PMA/ionomycin-induced NF-kB reporter, 697 cells, primary screen, B-cell NF-kB inhibitor project, cell-based, luminescence, uHTS | 697 B-cell NF-kB luciferase reporter, 16 h | inhibition, % at 4 µM | 330,000 tested, 0.33% active | AID 435022, 2010; in the data active = inhibition above about 35%
Jurkat NFkB inh – inhibitors of induced NF-kB luciferase reporter, primary screen, TCR NF-kB activation inhibitor project, cell-based, luminescence, uHTS | 330,000 tested, 0.53% active | inhibition, % at 4 µM | Jurkat, PMA/ionomycin-induced NF-kB luciferase reporter | AID 435003, 2010; in the data active = inhibition above about 50%
Jurkat NFkB conf – PMA/ionomycin-induced NF-kB reporter inhibitors, Jurkat retest, confirmation, T-cell NF-kB inhibitor project, cell-based, luminescence, single concentration. shares compounds with Jurkat NFkB inh. inhibition, % at 4 µM. Jurkat NF-kB luciferase, 16 h. 2,700 tested, 27% active. AID 435020, 2010;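 active = inhibition reaching about 45% at 4 µM in either replicate, limit read from the data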;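 also: plate controls were PMA/ionomycin stimulated DMSO wells for no effect and unstimulated DMSO wells for full effect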
697 NFkB conf – PMA/ionomycin-induced NF-kB reporter inhibitors, 697 retest, confirmation, B-cell NF-kB inhibitor project, cell-based, luminescence, single concentration; shares compounds with 697 NFkB inh; 697 B-cell NF-kB luciferase, 16 h; inhibition, % at 4 µM; 2,000 tested, 35% active; AID 449746, 2010; in the data active = inhibition mostly above about 28%, no sharp cut-off; inactive = mostly below about 22%
The depositor's hits bear a star; i = inactive; . = no result given. Hits are enriched below; roughly 3.3% of the tested compounds scored in any of these assays.

SMILES	Gli-Sufu antag	SMARCA2 act	esBAF inh	697 NFkB inh	Jurkat NFkB inh	Jurkat NFkB conf	697 NFkB conf
O=c1oc(C2(O)CCCCC2)cc2ccc(-c3ccc4[nH]ccc4c3)cc12	4	3	21	i	-168	-75	i
COc1ccc(-c2noc(CCC(=O)O)n2)cc1	1	-6	.	1	7	.	.
COC(=O)c1cccc(NC(=O)Nc2ccc(Cl)cc2)c1	-126	3	55	-70	-2	.	.
O=C(Nc1ccc([N+](=O)[O-])cc1)C(=O)Nc1cccc(C(=O)O)c1	-138	0	-89	46*	56*	67*	23*
O=C(Nc1ccccc1O)c1ccc(NC(=O)C2CC2)cc1	-40	2	23	-299	-38	.	-286
CC(=O)c1sc(NC(=O)c2ccc(F)c(F)c2)nc1C	-18	0	8	-41	-41	.	.
COc1ccc(-c2cc3nc(C)n(N)c(=O)c3s2)cc1	76*	-6	.	53*	80*	83*	49*
Cc1cc(/C=N/NC(=O)c2cccs2)c(C)n1-c1ccccc1	-4	-4	-24	i	-196	0	-38
Cc1ccc(C(=O)/C=C\Nc2ccc(C)c(C)c2)cc1	-62	4	.	-146	-162	-18	.
CCC(=O)Nc1ccc2nc(C3CC3)n(Cc3ccc(C(C)(C)C)cc3)c(=O)c2c1	-65	2	3	i	-192	-105	i
COc1ccc(C(=O)Nc2nnc(SCC(=O)Nc3ccc(NC(C)=O)cc3)s2)c(OC)c1	-26	6	37	71*	-207	-129	61*
COc1ccc2nc(NC(=O)c3ccccc3F)sc2c1	-105	5	-35	-279	-154	-116	-318
COc1cc([N+](=O)[O-])cc(/C=N/NC(=O)c2ccc(NC(=O)c3ccc(C)cc3)cc2)c1O	27	-4	-85	81*	86*	55*	77*
COc1ccc(-c2nc3c(Br)c(N)c(Br)cc3o2)cc1	-67	.	.	-145	-181	-113	.
COc1ccccc1CNC(=O)C[C@@H]1C=C[C@@H](NC(=O)CN(C)C)[C@H](CO)O1	.	.	-9	.	.	.	.
N/C(=N\OC(=O)c1ccc(Cl)cc1Cl)c1ccccc1	-55	3	-67	-292	-195	-70	-436
Cc1cc(C)c2c(N)c(C(=O)Nc3ccc(F)cc3)sc2n1	-78	1	26	-154	-155	-32	.
O=C(/C=C\Nc1ccccc1Br)c1ccc2c(c1)OCO2	-120	-2	.	-356	-169	-40	-213
O=C(Nc1ccc(S(=O)(=O)Nc2ccc(F)cc2)cc1)c1ccc(CN2CCOCC2)cc1	4	-4	.	47*	63*	63*	19
O=C(CCc1c[nH]c2ccccc12)N1CCCC1	4	-1	4	7	18	.	.
C[C@@H]1CCCCO[C@H](CN(C)C(=O)CCCN(C)C)[C@@H](C)CN([C@@H](C)CO)C(=O)c2cc(NC(=O)Nc3ccccc3)ccc2O1	.	.	1	.	.	.	.
Cc1ccc2nc(-c3ccc(NC(=O)CCN4C(=O)c5ccccc5C4=O)cc3)sc2c1	-52	2	.	-260	-187	-171	-192
Cc1ccnc(NC(=O)Nc2cccc(F)c2)c1	-131	1	-11	-303	-176	-121	-257
CC1(C)CC(=O)C(/C=N/c2ccccn2)=C(O)C1	2	0	-6	0	8	.	.
Cc1cc(O)c2c(c1O)C(=O)[C@]13C(=C2O)C(=O)[C@@H]2[C@@H](O)[C@H]1[C@@H]1[C@H](O)[C@H]3C(=O)C3=C(O)c4c(O)cc(C)c(O)c4C(=O)[C@]312	78*	.	-41	44*	85*	87*	-18
SMILES	Gli-Sufu antag	SMARCA2 act	esBAF inh	697 NFkB inh	Jurkat NFkB inh	Jurkat NFkB conf	697 NFkB conf
O=C(COC(=O)/C=C/c1cnc2ccccc2n1)NCC(F)(F)F	8	-2	4	5	4	.	.
C/C(=N\NC(=O)c1cccc(Br)c1)c1ccccn1	89*	2	-37	-95	92*	1	.
CN(c1ccccc1)S(=O)(=O)c1ccc(NC(=O)c2ccc(-c3ccccc3)cc2)cc1	33	-6	2	-18	5	.	.
CC(/C=N/Nc1nc2ccccc2[nH]1)=C\c1ccccc1	-74	7	.	-335	-224	-91	-191
N#Cc1cccc(NC(=O)Nc2cccs2)c1	-6	1	22	18	0	.	.
CCc1cc2c(Sc3nc4ccccc4s3)ncnc2s1	11	-6	19	83*	100*	96*	64*
CC1CCN(S(=O)(=O)c2ccc3c(c2)C(=NO)c2cc(S(=O)(=O)N4CCC(C)CC4)ccc2-3)CC1	-5	0	-71	97*	96*	17	93*
COc1ccc(OC)c(C2C3=C(COC3=O)Nc3cc4c(cc32)OCO4)c1 (stereo not given)	14	0	-4	43*	77*	42	39*
CN1CCN(c2ccc(-c3cccc(NC(=O)COc4ccc(Cl)cc4)c3)nn2)CC1	-27	3	2	-129	-179	-55	.
CCC(=O)N1c2ccccc2[C@@H](N(C(C)=O)c2ccccc2)C[C@H]1C	20	-3	.	51*	5	.	38*
Cn1c(-c2ccccc2)cc2c3no[n+]([O-])c3ccc21	-9	1	-74	-262	-33	.	-133
O=C(Nc1ccc(-c2nc3ccccc3s2)c(O)c1)C1=COCCO1	-75	1	.	-335	-242	-72	-134
CCc1nc2c(c(=O)c3ccccc3n2C)c(=O)n1CCc1ccc(OC)cc1	.	.	.	i	-52	.	i
Cc1ccsc1/C=C(\CC(=O)O)c1nc2ccccc2o1	-88	-3	24	3	-4	.	.
Cc1ccc2oc(/N=C(\N)NC(=O)C3CC3)nc2c1	-93	1	-28	-265	-23	.	-325
CCOC(=O)NN=C1c2ccccc2-c2ccccc21	2	-2	-6	11	-2	.	.
C[C@H](CO)N1C[C@H](C)[C@H](CN(C)C(=O)Nc2ccc(F)cc2)Oc2ccc(NS(=O)(=O)c3ccccc3)cc2CC1=O	.	.	-1	.	.	.	.
COc1ccc(C(=O)Nc2nc3ccccc3s2)c(OC)c1	88*	-9	-85	69*	85*	91*	60*
COC(=O)c1sccc1N/N=C/c1cccc(OC)c1O	-76	3	-47	-299	-190	-81	-232
